Data from PubChem BioAssay (NCATS).
Inconclusive results are not listed. Calls of active or inactive are those of the source. Unless noted, calls follow the shape of the dose curve; as a rule, active = well fitted curve in the direction sought with a large enough effect; inconclusive = small, poorly fitted or top-dose-only effect, or another doubt; inactive = no such curve, though single readings can be large; an effect the other way counts as inactive or inconclusive.

What was measured:
Furin (Homo sapiens) = Furin (Homo sapiens) (UniProt P09958); experiment: Furin counterscreen qHTS for Zika virus inhibitors (AID 1347149); also: nearly all actives have a fitted effect of over 70% in size; also: potency is read from the fitted curve at half-maximal effect
Outline: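 Counterscreen measures cleavage of 2 microM BOC-RVRR-AMC, below its ~15 microM Km, by 5 nM full-length human furin at pH 7.0 after a 15-min compound preincubation. Inhibition derives from the 15-min fluorescence increase at 37C.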

[1] = tested on: Zika virus NS2B-NS3 protease (unlinked); experiment: Optimization of GU AMC qHTS for Zika virus inhibitors: Unlinked NS2B-NS3 protease assay (AID 1347151); also: series mostly up to about 52 µM; nearly all actives have a fitted effect of over 80% in size
Outline: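 Unlinked protease (25 nM final); buffer 10 mM Tris-HCl pH 8.0 + 0.01% Tween 20; AMC substrate; 15 min RT, dark; Δfluorescence normalized to no-inhibitor/no-enzyme controls; 4-parameter Hill fit.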

[2] = ZIKV-mCherry secondary qHTS for Zika virus inhibitors (AID 1347158); also: top concentration of the series differs between compounds
Outline: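 Percent infection is the share of Hoechst-identified Vero nuclei with mCherry signal above 450 RFU (3 SD over negative controls). Cells were infected with recombinant ZIKV-mCherry at MOI 1 after compound addition and imaged 48–72 h later.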

[3] = tested on: Zika virus NS2B-NS3 protease (linked); experiment: 384 well plate NINDS AMC confirmatory qHTS for Zika virus inhibitors (AID 1347163);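 also: linked protease at 5 30 or 60 nM final depending on run; fluorescence of AMC released from Ac-VKTGKR-AMC peptide cleaved by the protease; top concentration of the series differs between compounds; nearly all actives have a fitted effect of over 50% in size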
Outline: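 Fluorescence at 355/460 nm was read after 25 minutes of cleavage of 30 microM Ac-VKTGKR-AMC at room temperature, in the dark. Before substrate addition, compounds (up to 1 mM final) sat ~15 minutes with 5, 30 or 60 nM linked protease. Signals were normalized to no-enzyme and no-inhibitor wells.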

[4] = tested on: Zika virus NS2B-NS3 protease (linked construct); experiment: 384 well plate NINDS Rhodamine confirmatory qHTS for Zika virus inhibitors (AID 1347164);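 also: fluorescence from protease cleavage of Ac-LKRR-rhodamine 110 substrate; top concentration of the series differs between compounds; plate controls were no-inhibitor control for no effect and no-enzyme control for full effect; nearly all actives have a fitted effect of over 65% in size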
Outline: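 Enzyme (final 5/30/60 nM) + cpd (DMSO), ~15 min; add Ac-LKRR-Rd 10 microM final; 25 min RT, dark; FI ex 485/em 538; normalized to no-enzyme, no-inhibitor ctrls; aprotinin intraplate ctrl.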

[5] = Vero cells viability qHTS for Zika virus inhibitors (AID 1347167); also: % is scaled to controls: 0 for no effect and ±100 for the full control effect
Outline: (§1)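 To flag cytotoxic protease inhibitors, viability is measured by ATP-dependent luminescence (CellTiter Glo) after cells attached overnight receive compound for 24 to 48 hours in DMEM with 4% FBS.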

[6] = HepG2 cells viability qHTS for Zika virus inhibitors (AID 1347168); also: % is scaled to controls: 0 for no effect and ±100 for the full control effect
Outline: as §1

[7] = Tertiary RLuc qRT-PCR qHTS assay for Zika virus inhibitors (AID 1347169); also: top concentration of the series differs between compounds; % is scaled to controls: 0 for no effect and ±100 for the full control effect; nearly all actives have a fitted effect of over 55% in size
Outline: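 Vero, 1,000 cells/well, o/n 37 C; cpd pinned in DMSO; ZIKV-RLuc Cambodian, MOI 1-2, 48-72 h 37 C; live-cell RLuc substrate, lum read at 1-1.5 h.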

[8] = qHTS for Inhibitors of Plasmodium falciparum (CP250) proliferation (AID 504320);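 also: plate controls were DMSO vehicle for no effect and 0.29 µM artemisinin control for full effect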
Outline: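 Parasite growth measured as SYBR Green DNA fluorescence (ex 485, em 535 nm) after overnight lysis following 72 h culture at 37 °C, 0.3% parasitemia, 2.5% hematocrit. Values normalized against DMSO and 0.29 uM artemisinin controls, with plate-stack correction.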

[9] = target: Atrial natriuretic peptide receptor 1 (Homo sapiens) (UniProt P16066); experiment: Natriuretic polypeptide receptor (hNpr1) antagonism - Pilot CMLD screen (AID 1347052; calls by dose curve;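 also: cGMP level read as GloSensor luciferase luminescence after agonist stimulation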; also: potency is read from the fitted curve at half-maximal effect)
[10] = Confirmation and Secondary Assay for Modulators of Hemoglobin Beta Chain Splicing at IVS2 654 locus (AID 910);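 also: per-well total GFP intensity by laser scanning cytometry after 2-day treatment; % of control where 0% means no effect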
Outline: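 HeLa cells stably carrying EGFP interrupted by mutant beta-globin IVS2-654 intron (CMV-driven) were treated with compound for 2 days at 37C; corrected splicing was scored as total peak GFP intensity per well (488 nm excitation, 500-520 nm emission).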

[11] = target: ATP-dependent DNA helicase Q1 (Homo sapiens) (UniProt P46063); experiment: qHTS Validation Assay for Inhibitors of RecQ-Like Dna Helicase 1 (RECQ1) (AID 2353);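 also: plate controls were DMSO vehicle for no effect and enzyme-free control for full effect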
Outline: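 RECQ1T1 50 nM; forked duplex (20 bp + 30-nt ss tails) 200 nM, ATP 2 mM final; pH 8.0, 2 mM MgCl2, 2.5 ug/ml poly(dI-dC); 15 min compound preincubation; discontinuous kinetic read over 2 h at RT.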

[12] = target: M-phase phosphoprotein 8 (Homo sapiens) (UniProt Q99549); experiment: qHTS Validation Assay for Inhibitors for MPP8 Chromodomain Interactions with Methylated Histone Tails (AID 488949);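 also: 50 nM MPP8 with 50 nM peptide preformed then compounds added for 30 min; AlphaScreen signal from MPP8 chromodomain bound to biotinylated H3K9me3 peptide; top concentration of the series differs between compounds; % is scaled to controls: 0 for no effect and ±100 for the full control effect; nearly all actives have a fitted effect of over 55% in size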
Outline: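 50 nM MPP8 + 50 nM b-H3K9me3 peptide, PBS pH 7.4/0.01% Tween-20, 30 min RT; + cpd 30 min RT; + AlphaScreen donor/Ni-chelate acceptor beads 10 ug/mL final, 30 min dark; luminescence read.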

[13] = target: T1, Hexokinase-4 (Homo sapiens) + Glucokinase regulatory protein (Homo sapiens) (UniProt P35557+Q14397); experiment: qHTS assay for inhibitors of recombinant human GCK-GKRP interaction: Diaphorase-coupled assay (AID 743205)
Outline: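 25 mM Hepes pH 7.6, 5 mM glucose, 0.4 mM ATP, 4 U/ml G6PDH; 10 nM each GST-GCK/FLAG-GKRP. Kinetic fluorescence read, 1/min × 30 min. Normalized: DMSO ± enzyme = max/min.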

[14] = target: T1, Hexokinase-4 (Homo sapiens) + Glucokinase regulatory protein (Homo sapiens); experiment: qHTS assay for inhibitors of recombinant human GCK-GKRP interaction: ADP-Glo assay (AID 743206);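 also: plate controls were DMSO plus enzyme for no effect and no enzyme for full effect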
Outline: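 Pin-transferred compounds meet a 15 nM GST-GCK/15 nM FLAG-GKRP/2 uM S6P mix (dispense concentrations). ATP is then added to 0.4 mM final with 5 mM glucose, and the reaction runs 60 min at room temperature. ADP is quantified luminescently.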

[15] = target: T1, Hexokinase-4 (Homo sapiens) + Glucokinase regulatory protein (Homo sapiens); experiment: qHTS assay for inhibitors of recombinant human GCK-GKRP interaction: HTRF assay (AID 743207);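 also: 0% = DMSO with GCK present and -100% = DMSO wells lacking GCK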
Outline: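 5 nM GST-GCK + 5 nM FLAG-GKRP + 2 uM S6P, pH 7.1 buffer (25 mM Hepes, 2 mM MgCl2, 25 mM KCl, 1 mM DTT, Tween/BSA); pin-transferred cpd; anti-FLAG XL665/anti-GST K; 60 min RT; HTRF.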

[16] = target: Parathyroid hormone/parathyroid hormone-related peptide receptor (Homo sapiens) (UniProt Q03431); experiment: qHTS for PTHR1 Agonists: Optimization Screen against the NCGC LOPAC library (AID 1347079);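 also: GloSensor cAMP luminescence in HEK-293 GP2 cells expressing human PTHR1 with IBMX; 0% is about no effect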
Outline: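 HEK-293 GP2 cells, PTHR1 + GloSensor cAMP; 3000 cells/well, o/n. Luciferin + IBMX 0.5mM each (stock), 1 hr 37C. Cpd titration, 1 hr 37C. Lum after 15 min RT. Ctrl M-PTH(1-15) top 10uM.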

[17] = target: N-terminal Xaa-Pro-Lys N-methyltransferase 1 (Homo sapiens) (UniProt Q9BV86); experiment: qHTS Assay for Inhibitors of N-terminal methyltransferase 1 (NTMT1): LOPAC validation of the NTMT1 SAHH-coupled ThioGlo3 Assay (AID 1347143);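 also: SAH from peptide methylation measured as thiol fluorescence via SAHH coupling and ThioGlo3; % is scaled to controls: 0 for no effect and ±100 for the full control effect; nearly all actives have a fitted effect of over 70% in size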
Outline: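 In this qHTS pilot against the LOPAC set, 125nM NTMT1 met compounds tested at multiple concentrations, and fluorescence was normalized to background.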

[18] = tested on: Zika virus NS2B-NS3 protease; experiment: Primary screen GU AMC qHTS for Zika virus inhibitors (AID 1347154); also: nearly all actives have a fitted effect of over 70% in size
Outline: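 Unlinked Zika NS2B hydrophilic domain/NS3 protease domain noncovalent complex (25 nM final) in 10 mM Tris-HCl pH 8.0, 0.01% Tween 20, with AMC peptide substrate. Fluorescence (ex 340, em 450 nm) change over 15 min, room temperature; percent inhibition fitted to 4-parameter Hill equation.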

[19] = tested on: Zika virus NS2B-NS3 protease (unlinked complex); experiment: Primary screen GU Rhodamine qHTS for Zika virus inhibitors: Unlinked NS2B-NS3 protease assay (AID 1347159); also: % is scaled to controls: 0 for no effect and ±100 for the full control effect; nearly all actives have a fitted effect of over 60% in size
Outline: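 Buffer 10 mM Tris-HCl pH 8.0, 0.01% Tween 20. Unlinked protease 25 nM; compound preincubation 15 min, RT, protected from light. Substrate Rhod110, 1.5 microM; ~15% conversion in 15 min.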

[20] = tested on: Zika virus NS2B-NS3 protease (linked construct); experiment: Primary screen NINDS Rhodamine qHTS for Zika virus inhibitors (AID 1347160); also: % is scaled to controls: 0 for no effect and ±100 for the full control effect; nearly all actives have a fitted effect of over 55% in size
Outline: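 Aprotinin served as in-plate control. Conditions: 25 nM linked NS2B-NS3, pH 8.0 Tris buffer, titrated compounds, 15 min preincubation and 15 min reaction with 1.5 microM Rhod110 substrate at room temperature.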

[21] = target: Lysine-specific demethylase 5B (Homo sapiens) (UniProt Q9UGL1); experiment: Optimization screen for KDM5B Histone Demethylases FDH coupled qHTS against the LOPAC library (AID 1347166); also: 0% is about no effect
Outline: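 KDM5BDeltaAP (200nM final) in 50mM HEPES pH 7.5, 0.01% Tween-20 was preincubated with compound for 10 min at room temperature. A substrate mix of 12.5uM H3K4Me3, 25uM a-ketoglutarate, ascorbate, Fe2+, NAD+ and formaldehyde dehydrogenase was then added. NADH fluorescence (340/450 nm) was read initially and after 30 min.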

[22] = qHTS for inhibitors of adenylyl cyclases using a fission yeast platform: a pilot screen against the NCATS LOPAC library (AID 1347410);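 also: plate controls were DMSO vehicle for no effect and DPI positive control for full effect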
Outline: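 Fission yeast qHTS: CHP2027 cells (AC9-GNAS-PDE4D2, fbp1-GFP), 5x10^6 cells/mL working density, EMM + His/Lys/Ura; LOPAC at up to 57 µM final; 18 h dark, 30C; GFP by laser cytometry. DPI positive control, DMSO vehicle.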

[23] = target: Single-stranded DNA cytosine deaminase (Homo sapiens) (UniProt Q9GZX7); experiment: Validation qHTS assay for inhibitors of Activation Induced Cytidine Deaminase (AID): AID signal (AID 1347429); also: % is scaled to controls: 0 for no effect and ±100 for the full control effect
Outline: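 Compounds (final up to 114 uM) preincubated with AID plus UDG; 250 nM DJC20/DJC23 substrate mix (4x stock) added, 4 hr at room temperature, then NaOH, 30 min. Read 1 fluorescence at 540 nm excitation, 590 nm emission.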

[24] = Primary qHTS for inhibitors of La Crosse Virus (LACV) - induced cell death in SH-SY5Y cells (AID 1508616);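 also: top concentration of the series differs between compounds; 0% = infected DMSO wells and 100% = uninfected DMSO wells; higher means more rescue of cells from virus-induced death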
Outline: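 Rescue of virus-induced death was read as ATPLite luminescence after 6 days at 37C, scaled between DMSO wells with LACV and without virus. Cells were SH-SY5Y, 6000/well, infected at 0.01 MOI after compound addition.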

Papain (Carica papaya) = Papain (Carica papaya) (UniProt P00784); experiment: Primary qHTS assay for inhibitors of the protease papain (AID 1645873);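 also: papain turnover of Z-FR-AMC read as the AMC fluorescence gain over 10 min; series mostly up to about 50 µM; % is scaled to controls: 0 for no effect and ±100 for the full control effect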
[25] = target: Rap guanine nucleotide exchange factor 4 (Homo sapiens) (UniProt Q8WZA2); experiment: Confirmatory qHTS for antagonist of cAMP-regulated guanine nucleotide exchange factor 4 (EPAC2) (AID 1645885); also: potency is read from the fitted curve at half-maximal effect; nearly all actives have a fitted effect of over 25% in size
[26] = target: Glutathione peroxidase 1 (Homo sapiens) (UniProt P07203); experiment: Primary qHTS Assay for Inhibitors of Recombinant Selenoprotein Glutathione Peroxidase 1 (GPX1) (AID 1845191); also: nearly all actives have a fitted effect of over 65% in size
Outline: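 GPX1 10 nM, GR 100 nM, GSH 1 mM, NADPH 0.5 mM, CHP 0.5 mM (final). 30-min cpd preincubation, RT. Ex340/Em450 read t=0, t=15 min.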

[27] = target: Phospholipid hydroperoxide glutathione peroxidase GPX4 (Homo sapiens) (UniProt P36969); experiment: Primary qHTS Assay for Inhibitors of Recombinant Selenoprotein Glutathione Peroxidase 4 (GPX4) (AID 1845192); conditions: outcome: dose series up to 50 µM unless noted; also: series mostly up to about 50 µM; % is scaled to controls: 0 for no effect and ±100 for the full control effect; nearly all actives have a fitted effect of over 65% in size
Outline: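 qHTS, GR-coupled: GPX4 200 nM + cpd 30 min RT → GSH 1 mM, NADPH 0.5 mM, GR 100 nM → CHP 0.5 mM start; fluor 340/450 at t0 and t15 min; no-enzyme wells as control.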

[28] = target: Luciferin 4-monooxygenase (Photinus pyralis) (UniProt P08659); experiment: Primary firefly luciferase (FLuc) qHTS assay for identification of artifact compounds. (AID 1845220); also: nearly all actives have a fitted effect of over 60% in size
Outline: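 Reaction readout was CCD-imaged luminescence, taken 5 min after adding 10 nM purified firefly enzyme to compound-treated wells holding 10 uM luciferin and ATP in pH 7.6 buffer.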

[29] = qHTS drug screen for cell cycle checkpoint inhibitors in PARPi-resistant BRCA-mutant ovarian cancer cell lines. (AID 1963452; calls by dose curve); conditions: PEO1/OlaR viability, CellTiter-Glo luminescence, 96 h, stronger effect = lower value
Outline: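 PEO1, PEO4 and PEO1/OlaR ovarian cancer cells, 600 per well, exposed 96 h at 37C to a dilution series. Viability read by CellTiter-Glo luminescence, normalized to DMSO and empty wells; activity summarized as Z-AUC.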

Chain of Phospholipid hydroperoxide glutathione peroxidase GPX4 (Homo sapiens) (P36969 whole entry, looked up): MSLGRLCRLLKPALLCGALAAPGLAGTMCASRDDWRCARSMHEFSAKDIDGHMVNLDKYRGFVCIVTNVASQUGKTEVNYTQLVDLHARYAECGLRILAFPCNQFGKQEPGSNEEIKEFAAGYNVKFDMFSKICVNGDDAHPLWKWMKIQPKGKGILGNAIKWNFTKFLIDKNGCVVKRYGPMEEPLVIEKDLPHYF
Chain of Atrial natriuretic peptide receptor 1 (Homo sapiens) (P16066 whole entry, looked up): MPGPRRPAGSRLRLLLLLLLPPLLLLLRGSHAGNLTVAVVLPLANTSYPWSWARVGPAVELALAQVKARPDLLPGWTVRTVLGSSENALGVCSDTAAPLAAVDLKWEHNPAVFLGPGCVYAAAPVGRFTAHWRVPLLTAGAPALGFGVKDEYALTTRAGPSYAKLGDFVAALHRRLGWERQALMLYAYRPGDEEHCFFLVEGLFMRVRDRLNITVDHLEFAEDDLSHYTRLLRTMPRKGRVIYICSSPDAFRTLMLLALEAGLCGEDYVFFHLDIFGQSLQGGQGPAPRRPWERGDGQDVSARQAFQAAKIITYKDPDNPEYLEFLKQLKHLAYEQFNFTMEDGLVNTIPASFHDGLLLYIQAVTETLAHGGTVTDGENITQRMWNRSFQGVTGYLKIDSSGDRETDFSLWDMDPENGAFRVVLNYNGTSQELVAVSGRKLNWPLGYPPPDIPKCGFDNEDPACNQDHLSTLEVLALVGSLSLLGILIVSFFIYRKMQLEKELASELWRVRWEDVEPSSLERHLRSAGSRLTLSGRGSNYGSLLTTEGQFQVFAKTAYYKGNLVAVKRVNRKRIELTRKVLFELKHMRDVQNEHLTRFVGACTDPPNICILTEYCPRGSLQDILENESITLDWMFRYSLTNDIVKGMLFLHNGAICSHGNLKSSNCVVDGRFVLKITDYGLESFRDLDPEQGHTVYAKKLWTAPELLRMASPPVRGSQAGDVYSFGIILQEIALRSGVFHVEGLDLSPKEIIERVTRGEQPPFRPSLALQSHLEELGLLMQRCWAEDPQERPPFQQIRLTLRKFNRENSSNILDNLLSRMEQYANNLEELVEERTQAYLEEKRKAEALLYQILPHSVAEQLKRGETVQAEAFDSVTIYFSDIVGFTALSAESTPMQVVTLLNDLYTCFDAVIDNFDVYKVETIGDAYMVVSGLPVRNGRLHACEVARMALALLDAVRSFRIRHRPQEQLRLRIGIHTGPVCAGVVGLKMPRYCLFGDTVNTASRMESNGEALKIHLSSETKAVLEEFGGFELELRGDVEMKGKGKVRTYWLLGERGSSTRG
Chain of Furin (Homo sapiens) (P09958 whole entry, looked up): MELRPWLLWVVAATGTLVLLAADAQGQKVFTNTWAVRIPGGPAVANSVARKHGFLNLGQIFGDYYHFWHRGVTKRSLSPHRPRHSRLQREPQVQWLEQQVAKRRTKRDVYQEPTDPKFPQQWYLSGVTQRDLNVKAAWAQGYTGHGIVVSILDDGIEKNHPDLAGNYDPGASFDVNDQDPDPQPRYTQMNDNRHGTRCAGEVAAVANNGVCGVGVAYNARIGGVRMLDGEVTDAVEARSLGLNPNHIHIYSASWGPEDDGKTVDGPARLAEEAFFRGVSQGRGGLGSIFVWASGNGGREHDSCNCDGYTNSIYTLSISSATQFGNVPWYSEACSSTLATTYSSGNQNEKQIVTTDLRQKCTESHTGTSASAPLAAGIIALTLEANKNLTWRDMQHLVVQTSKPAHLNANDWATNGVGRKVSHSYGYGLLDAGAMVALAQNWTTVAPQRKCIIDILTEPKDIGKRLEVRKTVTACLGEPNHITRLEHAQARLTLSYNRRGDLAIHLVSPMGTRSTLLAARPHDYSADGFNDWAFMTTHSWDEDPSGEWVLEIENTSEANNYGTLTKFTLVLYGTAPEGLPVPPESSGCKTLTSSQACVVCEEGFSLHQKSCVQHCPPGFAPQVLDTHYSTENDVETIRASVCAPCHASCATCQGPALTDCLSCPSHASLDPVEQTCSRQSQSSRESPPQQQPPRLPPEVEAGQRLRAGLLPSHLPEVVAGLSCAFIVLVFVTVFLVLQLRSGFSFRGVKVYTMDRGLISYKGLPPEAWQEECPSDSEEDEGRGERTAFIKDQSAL
T1 sequence (P35557 whole entry, looked up): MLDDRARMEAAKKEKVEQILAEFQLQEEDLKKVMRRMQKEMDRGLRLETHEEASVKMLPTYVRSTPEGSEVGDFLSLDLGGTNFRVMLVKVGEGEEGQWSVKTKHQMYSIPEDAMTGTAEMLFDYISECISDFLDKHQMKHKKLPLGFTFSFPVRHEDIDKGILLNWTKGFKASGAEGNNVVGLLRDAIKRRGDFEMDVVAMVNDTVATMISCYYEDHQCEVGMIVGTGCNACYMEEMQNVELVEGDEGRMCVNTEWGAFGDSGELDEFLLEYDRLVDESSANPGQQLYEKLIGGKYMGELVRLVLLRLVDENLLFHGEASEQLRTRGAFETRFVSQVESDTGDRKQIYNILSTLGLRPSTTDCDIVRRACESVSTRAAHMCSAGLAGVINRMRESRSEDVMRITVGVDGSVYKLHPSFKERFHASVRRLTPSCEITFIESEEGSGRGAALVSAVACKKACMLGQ
T1 sequence (Q14397 whole entry, looked up): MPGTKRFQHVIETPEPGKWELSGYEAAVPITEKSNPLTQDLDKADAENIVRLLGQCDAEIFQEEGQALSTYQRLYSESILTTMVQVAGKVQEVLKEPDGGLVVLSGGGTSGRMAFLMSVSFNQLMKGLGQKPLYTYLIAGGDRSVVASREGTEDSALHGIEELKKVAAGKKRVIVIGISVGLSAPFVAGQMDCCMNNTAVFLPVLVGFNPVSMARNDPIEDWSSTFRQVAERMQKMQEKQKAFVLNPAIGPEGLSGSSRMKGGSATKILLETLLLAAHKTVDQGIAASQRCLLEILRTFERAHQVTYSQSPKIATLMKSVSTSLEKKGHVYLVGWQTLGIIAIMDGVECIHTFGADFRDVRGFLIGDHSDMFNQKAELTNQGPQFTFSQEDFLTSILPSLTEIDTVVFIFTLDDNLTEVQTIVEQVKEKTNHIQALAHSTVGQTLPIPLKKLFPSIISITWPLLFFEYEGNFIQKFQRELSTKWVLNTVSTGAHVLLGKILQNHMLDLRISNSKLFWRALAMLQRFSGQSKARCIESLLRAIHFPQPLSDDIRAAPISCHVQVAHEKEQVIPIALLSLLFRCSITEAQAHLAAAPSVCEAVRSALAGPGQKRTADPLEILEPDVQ
Chain of Glutathione peroxidase 1 (Homo sapiens) (P07203 whole entry, looked up): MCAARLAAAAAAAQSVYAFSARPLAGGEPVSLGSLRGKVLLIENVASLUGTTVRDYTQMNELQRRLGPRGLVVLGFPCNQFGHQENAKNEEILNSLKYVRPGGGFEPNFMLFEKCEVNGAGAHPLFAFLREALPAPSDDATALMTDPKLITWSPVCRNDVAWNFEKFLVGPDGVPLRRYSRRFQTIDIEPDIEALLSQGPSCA
Chain of M-phase phosphoprotein 8 (Homo sapiens) (Q99549 whole entry, looked up): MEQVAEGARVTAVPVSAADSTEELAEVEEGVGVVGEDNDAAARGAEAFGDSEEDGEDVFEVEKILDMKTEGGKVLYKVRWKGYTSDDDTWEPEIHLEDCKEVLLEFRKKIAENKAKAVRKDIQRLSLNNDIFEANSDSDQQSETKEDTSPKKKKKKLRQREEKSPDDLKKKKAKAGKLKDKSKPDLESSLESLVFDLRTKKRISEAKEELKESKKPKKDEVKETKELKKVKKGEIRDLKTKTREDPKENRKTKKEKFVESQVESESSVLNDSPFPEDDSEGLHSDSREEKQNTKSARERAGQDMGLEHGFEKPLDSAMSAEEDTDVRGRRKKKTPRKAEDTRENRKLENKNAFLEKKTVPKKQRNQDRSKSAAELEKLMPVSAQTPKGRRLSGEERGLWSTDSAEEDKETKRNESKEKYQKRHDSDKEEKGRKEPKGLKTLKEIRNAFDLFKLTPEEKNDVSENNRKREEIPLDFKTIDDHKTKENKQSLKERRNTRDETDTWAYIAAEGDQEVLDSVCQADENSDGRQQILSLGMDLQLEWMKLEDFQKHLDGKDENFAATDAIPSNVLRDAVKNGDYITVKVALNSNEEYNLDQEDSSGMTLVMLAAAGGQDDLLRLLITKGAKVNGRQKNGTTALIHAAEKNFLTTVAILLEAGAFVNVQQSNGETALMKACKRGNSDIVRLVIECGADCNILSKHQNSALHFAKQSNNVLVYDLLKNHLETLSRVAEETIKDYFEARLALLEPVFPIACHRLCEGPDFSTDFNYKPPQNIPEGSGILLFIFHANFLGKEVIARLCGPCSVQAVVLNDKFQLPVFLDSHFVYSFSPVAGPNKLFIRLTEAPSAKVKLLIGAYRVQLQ
Chain of Parathyroid hormone/parathyroid hormone-related peptide receptor (Homo sapiens) (Q03431 whole entry, looked up): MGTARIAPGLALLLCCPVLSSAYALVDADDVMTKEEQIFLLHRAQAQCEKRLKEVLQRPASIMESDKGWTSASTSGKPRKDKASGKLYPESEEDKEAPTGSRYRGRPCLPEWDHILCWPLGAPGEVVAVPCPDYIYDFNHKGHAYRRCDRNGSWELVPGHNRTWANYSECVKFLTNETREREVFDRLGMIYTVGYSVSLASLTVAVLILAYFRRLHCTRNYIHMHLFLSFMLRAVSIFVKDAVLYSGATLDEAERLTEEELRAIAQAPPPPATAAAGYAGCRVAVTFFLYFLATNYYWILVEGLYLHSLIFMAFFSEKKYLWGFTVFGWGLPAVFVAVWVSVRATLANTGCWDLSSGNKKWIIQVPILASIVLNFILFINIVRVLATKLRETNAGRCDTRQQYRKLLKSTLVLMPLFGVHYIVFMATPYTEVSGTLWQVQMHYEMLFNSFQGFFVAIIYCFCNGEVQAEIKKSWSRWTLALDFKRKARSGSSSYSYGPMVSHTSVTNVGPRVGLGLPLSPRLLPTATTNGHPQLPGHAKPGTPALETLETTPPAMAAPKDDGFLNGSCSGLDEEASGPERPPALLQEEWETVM
Chain of Single-stranded DNA cytosine deaminase (Homo sapiens) (Q9GZX7 whole entry, looked up): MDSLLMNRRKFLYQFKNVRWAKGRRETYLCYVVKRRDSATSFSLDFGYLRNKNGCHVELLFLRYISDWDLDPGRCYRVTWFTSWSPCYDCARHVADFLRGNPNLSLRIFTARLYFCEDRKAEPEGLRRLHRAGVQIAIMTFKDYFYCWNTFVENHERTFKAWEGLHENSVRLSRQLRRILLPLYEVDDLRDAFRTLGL

Nc1ncnc2c1ncn2[C@@H]1O[C@H](CSCC[C@H](N)C(=O)O)[C@@H](O)[C@H]1O
inactive: Potency (Furin (Homo sapiens)) | Potency [1] | Potency [2] | Potency [3] | Potency [4] | Potency [5] | Potency [6] | Potency [7]

Cc1ccc(OCC(=O)Nc2ccc(C(=O)OCc3cc(=O)n4nc(C5CC5)sc4n3)cc2)cc1
inactive: Potency (Furin (Homo sapiens))

C[C@H]1CC[C@H]2C(=O)N(Cc3cccc([N+](=O)[O-])c3)C[C@H](O)CN2[C@H]1c1cccc(Br)c1
inactive: Potency [8] | Potency [9]

COc1cc2c(c(OC)c1OC)CC(c1ccccc1)=C(c1ccccc1)CC2NC(=O)C(F)(F)F (stereo not drawn)
inactive: Potency [8] | Potency [9]

O=C1C2=C(Nc3ccccc3SC2c2ccc(Cl)c(Cl)c2)c2ccccc21 (stereo not drawn)
inactive: Potency (Furin (Homo sapiens))

C/C=C/CC(C)C(O)C1C(=O)NC(CC)C(=O)N(C)CC(=O)N(C)C(CC(C)C)C(=O)NC(C(C)C)C(=O)N(C)C(CC(C)C)C(=O)NC(C)C(=O)NC(C)C(=O)N(C)C(CC(C)C)C(=O)N(C)C(CC(C)C)C(=O)N(C)C(C(C)C)C(=O)N1C (stereo not drawn)
0.643: Z-AUC ([29]; measured here: PEO1 parental Z-AUC)
active: Potency [25] 7.84 µM
inactive: outcome [10] | Potency [11] | Potency [12] | outcome [13] | outcome [14] | outcome [15] | outcome [16] | Potency [17] | Potency [1] | Potency [18] | Potency [19] | Potency [20] | outcome [21] | outcome [22] | Potency [23] | outcome [24] | Potency (Papain (Carica papaya)) | Potency [26] | Potency [27] | Potency [28] | Z-AUC [29] -0.474
0.0499: Z-AUC ([29]; measured here: PEO4 Z-AUC)

C[C@@H]1CC[C@H]2C(=O)N(Cc3ccccc3)C[C@H](O)CN2[C@@H]1c1ccc(Br)cc1
inactive: Potency [8]
active: Potency [9] 2.99 µM

COC1=C[C@H](C(=O)NC2CCN(Cc3ccccc3)CC2)[C@H](C)[C@@H](c2ccccc2)CC1=O
inactive: Potency [8] | Potency [9]

O=S(=O)(N[C@H]1CO[C@H]2[C@@H]1OC[C@@H]2Nc1nccc(-c2ccc3c(c2)OCO3)n1)c1ccc2ccccc2c1
active: Potency (Furin (Homo sapiens)) 55.5 µM
